Reference: PubChem BioAssay (Tox21)
Inconclusive results are not listed. Activity calls are given as the source filed them. Unless noted, calls come from the whole dose curve; as a rule, active = well fitted curve in the direction sought with a large enough effect in the repeat runs; inconclusive = weak or mixed curves; inactive = flat fitted curve, though single readings scatter.

What was measured:
[1] = qHTS assay to test for compound auto fluorescence at 535 nm (green) in HEK293 cells (AID 720680)
[2] = qHTS assay to test for compound auto fluorescence at 460 nm (blue) in HEK293 cell free culture (AID 720681)
How it was run: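 Compounds were added to cell-free DMEM with 10% FBS and fluorescence read directly. The blue channel used 405 nm excitation and 460 nm emission, with triamterene as the reference fluorophore.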

[3] = qHTS assay to test for compound auto fluorescence at 535 nm (green) in HEK293 cell free culture (AID 720682)
How it was run: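 Green-label autofluorescence (485 nm excitation, 535 nm emission) measured on compound added to cell-free culture medium (DMEM, 10% FBS). Output is expressed relative to fluorescein.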

[4] = qHTS assay to test for compound auto fluorescence at 590 nm (red) in HEK293 cell free culture (AID 720683)
How it was run: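 Cell-free wells of DMEM with 10% FBS received compound, and intrinsic fluorescence was read at excitation/emission 540/590 nm. Values expressed as equivalence to Rose Bengal sodium.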

[5] = qHTS assay to test for compound auto fluorescence at 590 nm (red) in HepG2 cell free culture (AID 720684)
How it was run: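 Compound was pinned into wells holding MEM with 10% FBS and no cells, and red fluorescence was read at Ex/Em 540/590 nm. Signal is expressed as auto fluorescence equivalency relative to Rose Bengal sodium.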

[6] = qHTS assay to test for compound auto fluorescence at 460 nm (blue) in HepG2 cell free culture (AID 720685)
How it was run: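 Compound (23 nL) or DMSO pinned into cell-free MEM with 10% FBS; blue fluorescence read at 405/460 nm excitation/emission, expressed as auto-fluorescence equivalency to triamterene.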

[7] = qHTS assay to test for compound auto fluorescence at 535 nm (green) in HepG2 cell free culture (AID 720686)
[8] = qHTS assay to test for compound auto fluorescence at 460 nm (blue) in HepG2 cells (AID 720687)
How it was run: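 HepG2 cells in MEM with 10% FBS, attached overnight at 37 C, were exposed to compound or DMSO for 1 hr at 37 C, 5% CO2. Blue fluorescence was read at 405/460 nm, with triamterene as reference fluorophore.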

[9] = target: Glucocorticoid receptor (Homo sapiens) (UniProt P04150); experiment: qHTS assay to identify small molecule agonists of the glucocorticoid receptor (GR) signaling pathway (AID 720691; active = well fitted activation curve with a large enough effect in the signal ratio in the repeat runs, not every such curve was filed as active; the % refers to the signal ratio)
How it was run: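 qHTS in GR-bla HeLa cells: 4 h settling at 37 C/5% CO2, 18 h compound incubation at 37 C, 2 h LiveBLAzer B/G FRET substrate at room temperature, fluorescence intensity measured.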

[10] = target: Glucocorticoid receptor (Homo sapiens) (UniProt P04150); experiment: qHTS assay to identify small molecule antagonists of the glucocorticoid receptor (GR) signaling pathway (AID 720692; active = well fitted inhibition curve with a large enough effect in the signal ratio in the repeat runs, not every such curve was filed as active; the % refers to the signal ratio)
How it was run: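 Inhibition of glucocorticoid signalling is measured in HeLa cells with a GRE-controlled beta-lactamase reporter; cells are co-treated with compound and 5 nM dexamethasone (final) for 18 h before FRET substrate readout.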
% is set by controls: 0 for no effect and ±100 for the full control effect.

Sequence of Glucocorticoid receptor (Homo sapiens) (P04150 whole entry, looked up): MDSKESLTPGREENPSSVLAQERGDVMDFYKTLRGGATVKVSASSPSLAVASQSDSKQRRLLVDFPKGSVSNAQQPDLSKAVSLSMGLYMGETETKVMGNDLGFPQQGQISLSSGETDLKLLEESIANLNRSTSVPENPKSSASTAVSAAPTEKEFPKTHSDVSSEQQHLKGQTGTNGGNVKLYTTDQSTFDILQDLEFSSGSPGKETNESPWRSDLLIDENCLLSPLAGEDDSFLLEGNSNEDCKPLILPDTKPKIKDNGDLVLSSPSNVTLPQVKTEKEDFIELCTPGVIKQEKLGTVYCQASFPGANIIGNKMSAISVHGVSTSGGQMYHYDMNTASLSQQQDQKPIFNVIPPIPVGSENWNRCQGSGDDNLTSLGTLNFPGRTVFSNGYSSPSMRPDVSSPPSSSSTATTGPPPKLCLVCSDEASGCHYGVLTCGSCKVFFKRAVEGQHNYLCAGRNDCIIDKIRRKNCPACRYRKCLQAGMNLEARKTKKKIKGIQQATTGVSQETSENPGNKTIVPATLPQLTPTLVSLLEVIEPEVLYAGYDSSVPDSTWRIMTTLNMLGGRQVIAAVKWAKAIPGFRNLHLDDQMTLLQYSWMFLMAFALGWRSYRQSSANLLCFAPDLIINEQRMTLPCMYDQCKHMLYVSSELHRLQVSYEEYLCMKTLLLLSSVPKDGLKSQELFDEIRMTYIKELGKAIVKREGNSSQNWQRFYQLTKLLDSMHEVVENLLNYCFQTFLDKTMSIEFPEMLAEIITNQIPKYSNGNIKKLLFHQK

CCOC(CN1CCN(CC(C)C(=O)c2ccccc2)CC1)c1ccccc1 (stereo not drawn)
inactive: outcome [1] | outcome [2] | outcome [3] | outcome [4] | outcome [5] | outcome [6] | outcome [7] | outcome [8] | Potency [9]

CC(C)(CO)C(O)C(=O)NCCCO (stereo not drawn)
inactive: outcome [1] | outcome [2] | outcome [3] | outcome [4] | outcome [5] | outcome [6] | outcome [7] | outcome [8]

COC(=O)c1cccc(Cl)c1
inactive: outcome [1] | outcome [2] | outcome [3] | outcome [4] | outcome [5] | outcome [6] | outcome [7] | outcome [8]

CC12CCC(C1)C(C)(C)C2O (stereo not drawn)
inactive: outcome [1] | outcome [2] | outcome [3] | outcome [4] | outcome [5] | outcome [6] | outcome [7] | outcome [8]

NCC1(Cc2noc(=O)[nH]2)CCCCC1
inactive: outcome [1] | outcome [2] | outcome [3] | outcome [4] | outcome [5] | outcome [6] | outcome [7] | outcome [8]

COc1ccc2c(c1)c1c3n2CCN(C)C3=NCC1
inactive: outcome [1] | outcome [2] | outcome [3] | outcome [4] | outcome [5] | outcome [6] | outcome [7] | outcome [8] | Potency [9]

C[C@@H](O)C(=O)O
inactive: outcome [1] | outcome [2] | outcome [3] | outcome [4] | outcome [5] | outcome [6] | outcome [7] | outcome [8]

CC(C)CCOC(=O)c1ccccc1
inactive: outcome [1] | outcome [2] | outcome [3] | outcome [4] | outcome [5] | outcome [6] | outcome [7] | outcome [8]

O=C[O][Al]([O]C=O)[O]C=O
inactive: outcome [1] | outcome [2] | outcome [3] | outcome [4] | outcome [5] | outcome [6] | outcome [7] | outcome [8] | Potency [9] | outcome [10]

CC(C)(C)NC[C@H](O)COc1cccc2c1CCCC2=O
inactive: fluorescence, % of fluorescein [1] 0.0019% [at 18.6 µM] | fluorescence, % of fluorescent control [2] 0.0024% [at 18.6 µM] | activity change [3] -0.0347% [at 18.6 µM] | fluorescence, % of fluorescent control [4] -0.286% [at 18.6 µM] | fluorescence, % of Rose Bengal [5] 0.355% [at 18.6 µM] | fluorescence, % of fluorescent control [6] -0.0088% [at 18.6 µM] | fluorescence, % of fluorescein control [7] -0.0049% [at 18.6 µM] | fluorescence, % of fluorescent control [8] 0.0464% [at 18.6 µM] | Potency [9] | outcome [10]

CCCCCCCCCCCCCCC(=O)NC(CO)CCCCCCCCCCCCCC (stereo not drawn)
inactive: outcome [1] | outcome [2] | outcome [3] | outcome [4] | outcome [5] | outcome [6] | outcome [7] | outcome [8] | Potency [9] | outcome [10]

CC/C=C\CCOC(=O)c1ccccc1O
inactive: outcome [1] | outcome [2] | outcome [3] | outcome [4] | outcome [5] | outcome [6] | outcome [7] | outcome [8] | Potency [9] | outcome [10]

CC1=C(O)C(=O)C(C)O1 (stereo not drawn)
inactive: outcome [1] | outcome [2] | outcome [3] | outcome [4] | outcome [5] | outcome [6] | outcome [7] | outcome [8] | Potency [9] | outcome [10]

COc1ccc(CCO)cc1
inactive: outcome [1] | outcome [2] | outcome [3] | outcome [4] | outcome [5] | outcome [6] | outcome [7] | outcome [8] | Potency [9] | outcome [10]

CC(=O)OCC(=O)Nc1cc(C#N)cc(NC(=O)COC(C)=O)c1Cl
inactive: outcome [1] | outcome [2] | outcome [3] | outcome [4] | outcome [5] | outcome [6] | outcome [7] | outcome [8] | Potency [9] | outcome [10]

CN(C)CC/C=C1/c2ccccc2COc2ccc(CC(=O)O)cc21
inactive: outcome [1] | outcome [2] | outcome [3] | outcome [4] | outcome [5] | outcome [6] | outcome [7] | outcome [8] | Potency [9] | outcome [10]

c1ccc(-c2nn[nH]n2)cc1
inactive: outcome [1] | outcome [2] | outcome [3] | outcome [4] | outcome [5] | outcome [6] | outcome [7] | outcome [8] | Potency [9]

OCC1CCC(CO)CC1 (stereo not drawn)
inactive: outcome [1] | outcome [2] | outcome [3] | outcome [4] | outcome [5] | outcome [6] | outcome [7] | outcome [8] | Potency [9] | outcome [10]

O=C(CCCCC(=O)Nc1c(I)cc(I)c(C(=O)O)c1I)Nc1c(I)cc(I)c(C(=O)O)c1I
inactive: outcome [1] | outcome [2] | outcome [3] | outcome [4] | outcome [5] | outcome [6] | outcome [7] | outcome [8] | Potency [9] | outcome [10]

CC(=O)OC1CCCCC1C(C)(C)C (stereo not drawn)
inactive: outcome [1] | outcome [2] | outcome [3] | outcome [4] | outcome [5] | outcome [6] | outcome [7] | outcome [8] | Potency [9]

CC1(C)CC(OC(=O)CCCCCCCCC(=O)OC2CC(C)(C)NC(C)(C)C2)CC(C)(C)N1
inactive: fluorescence, % of fluorescein [1] -0.0999% [at 18.6 µM] | fluorescence, % of fluorescent control [2] -0.182% [at 18.6 µM] | activity change [3] -0.0076% [at 18.6 µM] | fluorescence, % of fluorescent control [4] 0.038% [at 18.6 µM] | fluorescence, % of Rose Bengal [5] 0.143% [at 18.6 µM] | fluorescence, % of fluorescent control [6] -0.0702% [at 18.6 µM] | fluorescence, % of fluorescein control [7] -0.17% [at 18.6 µM] | fluorescence, % of fluorescent control [8] -0.0104% [at 18.6 µM] | Potency [9] | outcome [10]

Cc1c(C(=O)c2c[nH]n(C)c2=O)ccc(S(C)(=O)=O)c1C1=NOCC1
inactive: outcome [1] | outcome [2] | outcome [3] | outcome [4] | outcome [5] | outcome [6] | outcome [7] | outcome [8] | Potency [9]

COC(=O)c1cc(Cl)cc(Cl)c1
inactive: outcome [1] | outcome [2] | outcome [3] | outcome [4] | outcome [5] | outcome [6] | outcome [7] | outcome [8] | Potency [9] | outcome [10]

CC(CO)(CO)CO
inactive: outcome [1] | outcome [2] | outcome [3] | outcome [4] | outcome [5] | outcome [6] | outcome [7] | outcome [8] | Potency [9] | outcome [10]
